Measurements published in PubChem BioAssay AID720541 (National Center for Advancing Translational Sciences (NCATS), 2013).
In all, about 1,300 compounds went through this assay and about 420 (32%) were called active. Another 32% or so got no clear call; they are omitted. Calls follow the shape of the dose curve; as a rule, active = well fitted inhibition curve with a large enough effect; inconclusive = small, poorly fitted or top-dose-only effect; inactive = no such curve, though single readings can be large or run the other way. The list shows a part of the results.

Target: C-terminal-binding protein 1 (Homo sapiens) (UniProt Q13363)
Assay: qHTS for Inhibitors of the Phosphatase Activity of Eya2: Carboxyl-terminal binding protein (CtBP) Counterscreen for Cherry-picked Compounds; also: nearly all actives have a fitted effect of over 65% in size
Conditions: purified protein-protein binding, AlphaScreen, 3 h; series mostly up to 46.1 µM; activity change, negative = inhibition: at the top concentration
Outline: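 Cherry-picked compounds (final 2.5 nM–46 uM) were incubated 2 h at RT with 25 nM CtBP-6xHIS and 25 nM GST-E1A. Alpha beads (20 ug/mL) were then added for 1 h, light-protected; DMSO and E1A peptide inhibitor wells set the normalization.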
% is scaled to controls: 0 for no effect and ±100 for the full control effect; potency is read from the fitted curve at half-maximal effect.

Row | Structure (SMILES) | activity change, negative = inhibition | Potency
1 | O=C1C=C(Nc2ccccc2)C(=O)c2ccccc21 | – | 4.26 µM (active)
2 | CSc1nc(NCCOCCO)c2sc3nc(-c4ccco4)c4c(c3c2n1)CCC4 | – | 5.36 µM (active)
3 | Cc1ccc(OCCSc2nc3ccccc3n2CCC(=O)O)c(C(C)C)c1 | 0.945% (inactive) | –
4 | O=C(O)c1c2c(nc3ccc(S(=O)(=O)N4CCC(C(=O)NC5CCCC5)CC4)cc13)CCCCC2 | -4.44% (inactive) | –
5 | O=C(Nc1ccccc1Cl)N1CCN(c2ccc3nnc(-c4ccccc4)n3n2)CC1 | – | 5.36 µM (active)
6 | COc1cc(C(=S)N2CCOCC2)ccc1OC(=O)c1ccc([N+](=O)[O-])cc1[N+](=O)[O-] | – | 10.7 µM (active)
7 | CC1=C(C(=O)N2CCOCC2)CC(CC(=O)NC(c2ccccc2)c2ccccc2)C(=O)N1Cc1ccc(C(C)(C)C)cc1 (stereo unspecified) | -5.98% (inactive) | –
8 | Nc1ccccc1C(=O)NNc1c2ccccc2nc2ccccc12 | – | 6.75 µM (active)
9 | CS(=O)(=O)c1ccc(-c2nnc(NC(=O)C3=COCCO3)o2)cc1 | -24.7% (inactive) | –
10 | COc1ccc(C2CC(c3ccccc3OC(=O)/C=C/c3ccccc3)=NN2C(C)=O)cc1 (stereo unspecified) | – | 1.69 µM (active)
11 | CCc1nnc2c(N(C)C)nc3ccccc3n12 | – | 12 µM (active)
12 | Oc1c(C(c2cccs2)N2CCN(c3ccccc3)CC2)sc2ncnn12 (stereo unspecified) | – | 19 µM (active)
13 | O=S(=O)(c1ccc(Cl)cc1)N1CCOCC1 | 9.26% (inactive) | –
14 | Cc1cc(=O)n2[nH]c(Nc3cccc(Cl)c3)nc2n1 | 1.73% (inactive) | –
15 | O=c1[nH][nH]cc1C=Nc1cc(Cl)ccc1O | – | 8.49 µM (active)
16 | O=C1N=c2ccccc2=C1c1sc(Nc2cccc(O)c2)nc1O | -25.1% (inactive) | –

Row | Structure (SMILES) | activity change, negative = inhibition | Potency
17 | CN(C)c1ccc(Sc2ccc3nc(N)nc(N)c3c2)cc1 | – | 6.75 µM (active)
18 | CCOc1ccc(NC(=O)c2sccc2-n2cccc2)cc1 | -14.2% (inactive) | –
19 | COc1ccc(NC(=O)c2ccc(CN3CCc4ccccc4C3)cc2)c(OC)c1 | -22.2% (inactive) | –
20 | Cc1ccccc1N=C1NC(=O)/C(=C/c2cccn2C)S1 | -28% (inactive) | –
21 | Oc1ccc(Cl)cc1CNc1cccc2cccnc12 | – | 5.36 µM (active)
22 | CCN(CC)c1ccc(/C=C/c2c(C)cnc3ccc(C)cc23)cc1 | – | 8.49 µM (active)
23 | COc1ccc(Nc2nc(C(C)(C)C)nc3c2nnn3Cc2ccccc2Cl)cc1OC | -19% (inactive) | –
24 | CC(C)N=c1cc2n(-c3ccc(Cl)cc3)c3ccccc3nc-2cc1Nc1ccc(Cl)cc1 | – | 3.38 µM (active)
25 | CSc1ccc(/C=N/N2CCN(Cc3ccc(C)cc3C)CC2)cc1 | -36% (inactive) | –
26 | CN(C)c1ccc(C(CNS(=O)(=O)c2ccc(F)c(F)c2)c2c[nH]c3ccccc23)cc1 (stereo unspecified) | -19.8% (inactive) | –
27 | O=C(Nc1ccc(Nc2ccccc2)cc1)c1ccc(Cl)cc1[N+](=O)[O-] | -12.6% (inactive) | –
28 | Cn1c(=O)c2cc(S(=O)(=O)Nc3cccc(F)c3)ccc2n(C)c1=O | -14.5% (inactive) | –
29 | O=C(O)c1ccc(CSc2nc3ccccc3c(=O)n2-c2ccccc2)cc1 | 3.87% (inactive) | –
30 | CCOC(=O)C1=C(COC(=O)CCOc2ccccc2)NC(=O)NC1C (stereo unspecified) | 4.16% (inactive) | –
31 | COc1ccc(NC(=O)c2[nH]c(C)c(C(C)=O)c2C)cc1Cl | -22.9% (inactive) | –
